# Test results from PubChem BioAssay (NCI).
# This is part of a sample that, as a whole, favours compounds with a hit. Of some 79,000 tested, about 15% had one in any assay. Unmarked numbers belong to inactive results. Activity calls are given as the source filed them. Cut-off read from the data, not from the text of the source: active = growth inhibition above about 70%; inactive = the rest.
# Columns and labels:
# [1] = NCI Yeast Anticancer Drug Screen. Data for the rad52 strain (AID 147);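 note: 0% = growth of vehicle-treated control cultures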; conditions: S. cerevisiae rad52 mutant growth inhibition, active compounds read high
# In short: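 Measured: yeast growth inhibition. System: strain with a defined DNA damage repair alteration. Reference: vehicle-treated control cultures.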
# [2] = NCI Yeast Anticancer Drug Screen. Data for the wt1 strain (AID 149);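 note: 0% = growth of vehicle-treated wt1 cultures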; conditions: S. cerevisiae wt1 strain (SPY 50644) growth inhibition, active compounds read high
# In short: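 Each compound is tested on wt1 yeast and the loss of growth versus vehicle gives the inhibition value.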
# [3] = NCI Yeast Anticancer Drug Screen. Data for the mgt1 strain (AID 153); conditions: S. cerevisiae mgt1 mutant growth inhibition, active compounds read high
# In short: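 After exposure of the mgt1 yeast mutant to compound, growth was measured and reported as inhibition compared with vehicle controls.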
# [4] = NCI Yeast Anticancer Drug Screen. Data for the rad50 strain (AID 155);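 note: 0% = growth of vehicle-only cultures of the same strain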; conditions: S. cerevisiae rad50 strain growth inhibition, active compounds read high
# In short: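 Vehicle-treated cultures provide the reference for the growth inhibition reported for compound-exposed, repair-deficient yeast.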
# [5] = NCI Yeast Anticancer Drug Screen. Data for the rad14 strain (AID 159);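 note: 0% = growth of vehicle-treated control cultures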; conditions: S. cerevisiae rad14 strain growth inhibition, active compounds read high
# In short: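 Inhibition of growth is reported for a repair-deficient yeast mutant following compound treatment, calculated relative to cultures that received vehicle.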
# [6] = NCI Yeast Anticancer Drug Screen. Data for the sgs1 mgt1 strain (AID 161);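 note: 0% = growth of cultures given vehicle only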; conditions: S. cerevisiae sgs1 mgt1 strain, active compounds read high
# In short: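 Test agents were incubated with a DNA-repair-mutant yeast strain. Growth was then read and compared against vehicle-treated controls.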
# [7] = NCI Yeast Anticancer Drug Screen. Data for the CLN2oe strain (AID 163);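 note: 0% = growth of vehicle-only control cultures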; conditions: S. cerevisiae CLN2oe strain, active compounds read high
# In short: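 Here, growth inhibition in a cell-cycle-altered yeast strain after compound exposure was quantified against vehicle control growth.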
# [8] = NCI Yeast Anticancer Drug Screen. Data for the cln2 rad14 strain (AID 165);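 note: 0% = growth equal to vehicle treated cultures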; conditions: S. cerevisiae cln2 rad14 strain, active compounds read high
# In short: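 Growth of compound-exposed yeast (cln2 rad14 genotype) measured and expressed as inhibition relative to vehicle.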
# [9] = NCI Yeast Anticancer Drug Screen. Data for the bub3 strain (AID 167); conditions: S. cerevisiae bub3 mutant strain, active compounds read high
# In short: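 Mutant yeast screening strain plus compound; vehicle-treated cultures serve as the 0% inhibition reference.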
# [10] = NCI Yeast Anticancer Drug Screen. Data for the wt2 strain (AID 169); conditions: S. cerevisiae wt2 strain growth inhibition, active compounds read high
# In short: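 Genetically defined yeast strains from a DNA-repair/cell-cycle panel were used. Compound-exposed yeast growth was measured, and the inhibition was calculated relative to vehicle treatment.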
# [11] = NCI Yeast Anticancer Drug Screen. Data for the mlh1 strain (AID 171);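 note: 0% = growth of vehicle-treated control cultures of the same strain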; conditions: S. cerevisiae mlh1 strain growth inhibition, active compounds read high
# In short: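 Here the genetically defined yeast mutant is grown with each compound, and the extent to which its growth falls below that of vehicle-exposed cells is reported.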
# [12] = NCI Yeast Anticancer Drug Screen. Data for the sgs1 strain (AID 173);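 note: 0% = growth of vehicle-only control cultures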; conditions: S. cerevisiae sgs1 mutant, active compounds read high
# In short: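 Relative growth inhibition, referenced to vehicle, was determined in a yeast strain with a defined alteration affecting DNA damage repair or cell cycle control after compound exposure.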
# [13] = NCI Yeast Anticancer Drug Screen. Data for the mlh1 rad18 strain (AID 175); conditions: S. cerevisiae mlh1 rad18 strain growth inhibition, active compounds read high
# In short: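 In this whole-cell yeast screen, a strain with altered DNA damage repair is challenged with compound, and its growth is measured against matched vehicle-treated controls.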
# [14] = NCI Yeast Anticancer Drug Screen. Data for the rad50EPP+ strain (AID 151);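 note: 0% = growth of vehicle-treated control cultures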; conditions: S. cerevisiae rad50 mutant strain, active compounds read high
# In short: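 One strain with a rad50 alteration (rad50EPP+) was compound-treated, its growth then compared to that of vehicle controls.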
# [15] = NCI Yeast Anticancer Drug Screen. Data for the mec2-1 strain (AID 157); conditions: S. cerevisiae mec2-1 strain, active compounds read high
# In short: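 Test agents were screened against the mec2-1 yeast strain, with defined DNA repair or cell cycle alteration. Growth was scored as inhibition against vehicle-only controls.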
# [16] = at 5.0 µM (retest, dose inferred, filed as 0.5)
# [17] = at 50.0 µM (retest, dose inferred, filed as 5.0)
smiles,measurement,setting,value
Cc1c(Cl)ccc2c1S(=O)(=O)c1cccc(Cl)c1-2,growth inhibition,[1]; at 1.2 µM,0%
same,growth inhibition,[1]; at 3.7 µM,0%
same,growth inhibition,[1]; at 11.0 µM,-4%
same,growth inhibition,[1]; at 33.0 µM,-9%
same,growth inhibition,[1]; at 100.0 µM,-9%
same,growth inhibition,[2]; at 1.2 µM,-6%
same,growth inhibition,[2]; at 3.7 µM,-2%
same,growth inhibition,[2]; at 11.0 µM,-1%
same,growth inhibition,[2]; at 33.0 µM,-15%
same,growth inhibition,[2]; at 100.0 µM,-1%
same,growth inhibition,[3]; at 1.2 µM,-2%
same,growth inhibition,[3]; at 3.7 µM,1%
same,growth inhibition,[3]; at 11.0 µM,9%
same,growth inhibition,[3]; at 33.0 µM,-5%
same,growth inhibition,[3]; at 100.0 µM,-8%
same,growth inhibition,[4]; at 1.2 µM,-22%
same,growth inhibition,[4]; at 3.7 µM,-9%
same,growth inhibition,[4]; [16],100% (active)
same,growth inhibition,[4]; at 11.0 µM,-30%
same,growth inhibition,[4]; at 33.0 µM,-17%
same,growth inhibition,[4]; [17],100% (active)
same,growth inhibition,[4]; at 50.0 µM,20.8%
same,growth inhibition,[4]; at 100.0 µM,-3%
same,growth inhibition,[5]; at 1.2 µM,2%
same,growth inhibition,[5]; at 3.7 µM,6%
same,growth inhibition,[5]; at 11.0 µM,2%
same,growth inhibition,[5]; at 33.0 µM,5%
same,growth inhibition,[5]; at 100.0 µM,5%
same,growth inhibition,[6]; [16],-13%
same,growth inhibition,[6]; [17],28%
same,growth inhibition,[6]; at 50.0 µM,20.9%
same,growth inhibition,[7]; at 1.2 µM,-5%
same,growth inhibition,[7]; at 3.7 µM,6%
same,growth inhibition,[7]; at 11.0 µM,8%
same,growth inhibition,[7]; at 33.0 µM,-4%
same,growth inhibition,[7]; at 100.0 µM,-18%
same,growth inhibition,[8]; [16],31%
same,growth inhibition,[8]; [17],28%
same,growth inhibition,[8]; at 50.0 µM,0.75%
same,growth inhibition,[9]; at 1.2 µM,-27%
same,growth inhibition,[9]; at 3.7 µM,-13%
same,growth inhibition,[9]; [16],18%
same,growth inhibition,[9]; at 11.0 µM,1%
same,growth inhibition,[9]; at 33.0 µM,-10%
same,growth inhibition,[9]; [17],51%
same,growth inhibition,[9]; at 50.0 µM,81.3% (active)
same,growth inhibition,[9]; at 100.0 µM,-18%
same,growth inhibition,[10]; at 1.2 µM,-10%
same,growth inhibition,[10]; at 3.7 µM,-9%
same,growth inhibition,[10]; at 11.0 µM,-12%
same,growth inhibition,[10]; at 33.0 µM,-12%
same,growth inhibition,[10]; at 100.0 µM,-25%
same,growth inhibition,[11]; at 1.2 µM,-3%
same,growth inhibition,[11]; at 3.7 µM,2%
same,growth inhibition,[11]; at 11.0 µM,-5%
same,growth inhibition,[11]; at 33.0 µM,-8%
same,growth inhibition,[11]; at 100.0 µM,-2%
same,growth inhibition,[12]; at 1.2 µM,-10%
same,growth inhibition,[12]; at 3.7 µM,-19%
same,growth inhibition,[12]; at 11.0 µM,-18%
same,growth inhibition,[12]; at 33.0 µM,-13%
same,growth inhibition,[12]; at 100.0 µM,-24%
same,growth inhibition,[13]; [16],100% (active)
same,growth inhibition,[13]; [17],100% (active)
same,growth inhibition,[13]; at 50.0 µM,37.2%
c1ccc2c(c1)Oc1cccc3cccc-2c13,growth inhibition,[1]; at 1.2 µM,5%
same,growth inhibition,[1]; at 3.7 µM,3%
same,growth inhibition,[1]; at 11.0 µM,5%
same,growth inhibition,[1]; at 33.0 µM,38%
same,growth inhibition,[1]; at 100.0 µM,58%
same,growth inhibition,[14]; at 1.2 µM,11%
same,growth inhibition,[14]; at 3.7 µM,8%
same,growth inhibition,[14]; at 11.0 µM,34%
same,growth inhibition,[14]; at 33.0 µM,43%
same,growth inhibition,[14]; at 100.0 µM,63%
same,growth inhibition,[3]; at 1.2 µM,-1%
same,growth inhibition,[3]; at 3.7 µM,-8%
same,growth inhibition,[3]; at 11.0 µM,1%
same,growth inhibition,[3]; at 33.0 µM,16%
same,growth inhibition,[3]; at 100.0 µM,27%
same,growth inhibition,[4]; at 1.2 µM,-2%
same,growth inhibition,[4]; at 3.7 µM,8%
same,growth inhibition,[4]; [16],95% (active)
same,growth inhibition,[4]; at 11.0 µM,5%
same,growth inhibition,[4]; at 33.0 µM,23%
same,growth inhibition,[4]; [17],98% (active)
same,growth inhibition,[4]; at 50.0 µM,67.2%
same,growth inhibition,[4]; at 100.0 µM,62%
same,growth inhibition,[15]; at 1.2 µM,-6%
same,growth inhibition,[15]; at 3.7 µM,4%
same,growth inhibition,[15]; [16],99% (active)
same,growth inhibition,[15]; at 11.0 µM,-3%
same,growth inhibition,[15]; at 33.0 µM,2%
same,growth inhibition,[15]; [17],99% (active)
same,growth inhibition,[15]; at 50.0 µM,17.6%
same,growth inhibition,[15]; at 100.0 µM,20%
same,growth inhibition,[5]; at 1.2 µM,0%
same,growth inhibition,[5]; at 3.7 µM,6%
same,growth inhibition,[5]; at 11.0 µM,21%
same,growth inhibition,[5]; at 33.0 µM,36%
same,growth inhibition,[5]; at 100.0 µM,39%
same,growth inhibition,[6]; [16],0%
same,growth inhibition,[6]; [17],43%
same,growth inhibition,[6]; at 50.0 µM,47.6%
same,growth inhibition,[7]; at 1.2 µM,18%
same,growth inhibition,[7]; at 3.7 µM,16%
same,growth inhibition,[7]; at 11.0 µM,8%
same,growth inhibition,[7]; at 33.0 µM,14%
same,growth inhibition,[7]; at 100.0 µM,18%
same,growth inhibition,[8]; [16],34%
same,growth inhibition,[8]; [17],20%
same,growth inhibition,[8]; at 50.0 µM,25.4%
same,growth inhibition,[9]; at 1.2 µM,6%
same,growth inhibition,[9]; at 3.7 µM,-6%
same,growth inhibition,[9]; [16],-5%
same,growth inhibition,[9]; at 11.0 µM,-3%
same,growth inhibition,[9]; at 33.0 µM,17%
same,growth inhibition,[9]; [17],55%
same,growth inhibition,[9]; at 50.0 µM,56.4%
same,growth inhibition,[9]; at 100.0 µM,36%
same,growth inhibition,[10]; at 1.2 µM,2%
same,growth inhibition,[10]; at 3.7 µM,0%
same,growth inhibition,[10]; at 11.0 µM,1%
same,growth inhibition,[10]; at 33.0 µM,15%
same,growth inhibition,[10]; at 100.0 µM,36%
